In the library only some 12% were active in any assay of this set; here they are far more common.
CHX counter = affects cycloheximide protein synthesis inhibition readout, counter-screen; cell reporter, cycloheximide protein synthesis inhibition counterscreen; max response, %; 12% of 300,000 active; in the data active = max response mostly above about 13%, no sharp cut-off; inactive = mostly below about 14%; also: read at 38.3 µM for the half of the compounds with a filed dose; 0% is about no effect
Shiga inhibitor = blocks Shiga toxin action in Vero cells; 9.2% of 290,000 active; inhibition, % at 38.7 µM; Vero cells, Shiga toxin protein synthesis inhibition reporter; in the data active = inhibition mostly above about 28%, no sharp cut-off; inactive = mostly below about 43%; also: 0% is about no effect
Sm TGR inh = S. mansoni TGR enzyme inhibition; Potency, µM (titrated, usually from 114 µM), for the others: top-dose activity change, negative = inhibition, actives largely listed as inhibitors; Q962Y6; AID 485364; purified TGR, DTNB reduction, TNB absorbance 405 nm; 3% of 360,000 active; active = well fitted inhibition curve with a large enough effect; inconclusive = small, poorly fitted or top-dose-only effect; inactive = no such curve, though single readings can be large or run the other way; also: potency is read from the fitted curve at half-maximal effect; % is scaled to controls: 0 for no effect and ±100 for the full control effect; nearly all actives have a fitted effect of over 60% in size
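Kinetic colorimetric format: TGR-catalysed, NADPH-driven DTNB reduction monitored via TNB absorbance. Enzyme dispensed at 20 nM; compound exposure 15 min at room temperature before reaction start.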
FMDV antiviral = foot and mouth disease virus antiviral activity. 1.2% of 410,000 active. FMDV antiviral cell-based qHTS. Potency, µM (doses to about 57.9 µM), inactives show at the highest dose activity change, negative = inhibition, usual class: inhibitors. AID 1159524; calls by dose curve; tested in HEK293T cells; also: read-out not given here; potency is read from the fitted curve at half-maximal effect; % is scaled to controls: 0 for no effect and ±100 for the full control effect; nearly all actives have a fitted effect of over 45% in size
An asterisk follows results filed as active; ? = inconclusive; nt = not tested or not shown; + = active, no number.

SMILES	CHX counter	Shiga inhibitor	Sm TGR inh	FMDV antiviral
Cc1c([N+](=O)[O-])cc(N2C(=O)C=CC2=O)cc1[N+](=O)[O-]	nt	nt	nt	0%
Fc1ccc2[nH]c(-c3cccs3)cc2c1	nt	nt	-10%	17%
COc1ccccc1Oc1ccc(N/C=C/C(=O)c2ccco2)cc1	50*	100*	nt	-57%
NC(=O)c1c(NC(=O)Cc2cccs2)sc2c1CCC2	16*	19*	?	1%
Cc1ccc(Cl)cc1NC(=O)c1oc2ccc(S(=O)(=O)N(C)C3CCCCC3)cc2c1C	nt	nt	1%	-9%
COc1ccc(C(=O)Cc2ccc(OC)c(OC)c2)c(OC)c1	12*	71	-11%	nt
Cc1ccc(NC(=O)CSc2cn(CC(=O)N3CCOCC3)c3ccccc23)cc1Cl	nt	nt	4%	-20%
COc1ccc(/C=N/N=C2/SCC(=O)N2Cc2ccccc2)cc1	47*	86*	0%	40%
CN1C(=O)c2ccccc2Sc2ccc(NC(=O)NCc3cccc(Cl)c3)cc21	nt	nt	-7%	?
CCCOc1cccc(C(=O)Nc2ccc(-c3nc4ccccc4o3)cc2)c1	nt	nt	-9%	-7%
CC(=O)c1ccc(-c2ccc(C(=O)Nc3nc(-c4ccccn4)cs3)o2)cc1	nt	nt	nt	-4%
Cc1cc(Cl)c2oc(C(=O)N(C)CC3CCOCC3)c(C)c2c1	38*	71*	-16%	7%
COc1ccc(C(C(=O)NC2CCCC2)N(C(=O)Cc2cccs2)C2CC2)cc1OC (stereo unspecified)	-5	-2	-4%	-10%
Cc1cccc(CNC(=O)C2CCN(S(=O)(=O)c3ccc4c(c3)CCCN4C(=O)C3CCC3)CC2)c1	nt	nt	5%	?
Cc1ccc(-c2nn(-c3ccc(F)cc3)cc2C(=O)NCC2CCCO2)cc1 (stereo unspecified)	nt	nt	50µM*	16%
CCc1ccc(C(=O)NCc2cnn(C)c2)s1	24	37*	5%	18%
O=[N+]([O-])c1ccc(N2CCN(Cc3ccccc3)CC2)c2c1no[n+]2[O-]	nt	nt	nt	28µM*
Cc1ccc(S(=O)(=O)NCCc2nnc3ccc(SCc4ccccc4F)nn23)cc1	nt	nt	8%	9%
CCC1CN(C(=O)N2CCC(C(=O)NCc3ccc(N(C)C)cc3)CC2)c2ccccc2O1 (stereo unspecified)	nt	nt	10%	-23%
C1=C(c2ccc(-c3ccccc3)cc2)Nc2ncnn2C1c1ccco1 (stereo unspecified)	31*	92*	22µM*	-23%
Cc1ccc2oc(=O)c(-c3nc4ccc(C)cc4[nH]3)cc2c1	nt	nt	4%	34%
CC1(C(=O)Nc2ccc3c(c2)OCCO3)CC1(Cl)Cl (stereo unspecified)	23*	42*	1%	19%
CS(=O)(=O)n1nc(-c2ccco2)nc1NCc1ccccc1Cl	nt	nt	-35%	22%
Cc1ccccc1-c1nc(CS(=O)(=O)CC(=O)Nc2cccc(C(F)(F)F)c2)c(C)o1	nt	nt	?	-5%
O=C(CC1(O)C(=O)Nc2ccccc21)c1cccc(-n2cccc2)c1 (stereo unspecified)	-4	-11	-8%	5%
SMILES	CHX counter	Shiga inhibitor	Sm TGR inh	FMDV antiviral
Cc1ccc(/C=N/N=C/c2ccc(C)s2)s1	71*	+	-4%	0%
O=S(=O)(NCC(c1ccco1)S(=O)(=O)c1ccccc1)c1ccccc1 (stereo unspecified)	nt	nt	?	33%
O=C(Cc1sc(Nc2ccccc2)nc1-c1ccccc1)NCc1ccccn1	39*	53*	25µM*	58%
CC(=O)Nc1ccc(C(=O)CSc2nnc3cc(C)c4ccccc4n23)cc1	nt	nt	0%	-15%
CCOC(=O)c1cc2ccc3ccccc3c2s1	48*	75*	9%	49%
NC(=O)c1ccccc1NC(=O)CN1CCN(Cc2ccc(Cl)cc2Cl)CC1	-5	-10	-14%	18µM*
O=C(CCCC(=O)OCC(=O)c1ccc(Cl)cc1Cl)Nc1cc(C(F)(F)F)ccc1Cl	-1	2	89µM*	-23%
CN(C(=O)Cn1nnc(-c2ccc(S(C)(=O)=O)cc2)n1)c1ccccc1	nt	nt	12%	-12%
CC(C)(C)CC(=O)Nc1ccc(-c2cn3cccnc3n2)cc1	39*	72*	0%	56%
C=CCN(C(=O)Cc1cccs1)c1nc(-c2ccc(S(C)(=O)=O)cc2)cs1	21*	73*	-23%	9%
O=C(/C=C/c1ccccc1[N+](=O)[O-])Oc1ccccc1	1	-6	5%	nt
COc1ccc(-c2cn3ccccc3n2)cc1	31*	46	4%	-23%
S=C(NCC1CCCO1)Nc1ccc(Cl)cc1Cl (stereo unspecified)	46*	143*	50µM*	115%
CN(C)c1ccc(-c2nc3cnccn3c2Nc2ccc3c(c2)OCCO3)cc1	31*	87*	0%	20%
O=C(c1ccc2ccccc2c1)N1CCN(c2ccc([N+](=O)[O-])c(N3CCOCC3)c2)CC1	26*	41	-7%	?
CCC1S/C(=N/N=C/c2ccco2)N(Cc2ccccc2)C1=O (stereo unspecified)	8	18	20µM*	-13%
COc1ccc(-c2oc3ncn4nc(COc5cccc(C)c5C)nc4c3c2-c2ccc(OC)cc2)cc1	nt	nt	8%	-15%
CCNC(=S)NCc1ccc2[nH]c(C)cc2c1	3	-4	-18%	-17%
Cc1ccc2nc(CN3CCN(C(=O)Nc4ccc(C)c(F)c4)CC3)oc2c1	nt	nt	1%	-13%
CCc1ccc(S(=O)(=O)c2c(C(=O)c3ccccc3)cnc3ccc(CC)cc23)cc1	nt	nt	-2%	12%
Cc1ccc(CNC(=O)C2CCCN(S(=O)(=O)c3cccc4nsnc34)C2)cc1 (stereo unspecified)	nt	nt	3%	-8%
CN1CCS/C1=C/C=C1/SC(=S)N(Cc2ccccc2)C1=O	26*	13	-2%	13%
O=C(O)c1ccc(NC(=S)NC(=O)c2cccc(COc3ccccc3)c2)cc1	8	7	25µM*	-9%
CCOc1ccc(CCNC(=O)c2nn(-c3ccc(OC)cc3)c(=O)c3c2c2ccccc2n3C)cc1OCC	nt	nt	9%	-23%
CN1CCN(c2cc([N+](=O)[O-])ccc2Cl)CC1	-4	20	7%	0%
SMILES	CHX counter	Shiga inhibitor	Sm TGR inh	FMDV antiviral
C/C(=N\Nc1cccc2cccnc12)c1ccc(C)cc1	31*	93*	-6%	60%
COC(=O)c1ccc(C(=O)OC)c(NC(=O)c2cnn3c(C(F)F)cc(-c4ccccc4)nc23)c1	nt	nt	16%	-12%
Cc1ccc(CC(=O)NCc2nc(-c3ccccc3)no2)cc1	nt	nt	14%	-8%
O=C(Nc1ccc(Oc2cccnc2)cc1)c1cccc([N+](=O)[O-])c1	16*	44*	-2%	-5%
COc1ccc(-c2csc(NC(=O)CSCC(=O)Nc3cc(C)on3)n2)cc1OC	nt	nt	-8%	-29%
CNC(=O)c1ccc(OCc2ccccc2)c(OC)c1	20*	19	6%	29%
O=C(c1cc2cc(Br)ccc2o1)N1CCN(c2ccccc2)CC1	51*	78*	4%	25%
COc1ccc(N/C=C/C(=O)c2ccc(Oc3ncccn3)cc2)cc1	10	11	-22%	22%
N#C/C(=C\c1ccc[nH]1)C(=O)NCC1CCCO1 (stereo unspecified)	25*	38	-5%	54%
COc1ccccc1NC(=O)c1ccc(CSc2ncccn2)cc1	14*	55*	16%	nt
CCN(CC)c1ccc(NC(=S)NCC2CCCO2)cc1 (stereo unspecified)	28*	101*	?	-4%
O=C(O)CCCNc1cc(N2CCC3(CC2)OCCO3)c2noc3c2c1C(=O)c1ccccc1-3	24*	54*	8.9µM*	nt

Screens from PubChem.
